Laboratory results published in the supplement of paper PMC6555819.

How the values were obtained:
Assay in all cases: PBM binding z-score (relative to random genomic background probes); higher = stronger binding; sequences stand for … in GC…GCGATTGACAGCGTAGAATGAAGG
[1] = tested on: FXR:RXRa (NR concentration 270 nM, RXRa partner concentration 90 nM)
Outline: (§1)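 Ligand-free nuclear receptor dimers were applied to custom Agilent 4×180K protein-binding microarrays whose double-stranded probes carried direct-repeat seeds, single-nucleotide variants, half-site ablations and random human genomic background sequences in 34-nt variable regions. Incubation lasted 1 h. Binding z-scores were computed against the random background probes from regression-normalized fluorescence.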

[2] = tested on: LXRa:RXRa (NR concentration 270 nM, RXRa partner concentration 90 nM)
Outline: as §1

[3] = tested on: LXRa homodimer (NR concentration 270 nM)
Outline: as §1

[4] = tested on: LXRb:RXRa (NR concentration 270 nM, RXRa partner concentration 90 nM)
Outline: as §1

[5] = tested on: LXRb homodimer (NR concentration 270 nM)
Outline: as §1

[6] = tested on: PPARa:RXRa (NR concentration 270 nM, RXRa partner concentration 90 nM)
Outline: as §1

[7] = tested on: PPARg:RXRa (NR concentration 180 nM, RXRa partner concentration 90 nM)
Outline: as §1

[8] = tested on: PPARg:RXRa 270nM:90nM, anti-RXR (NR concentration 270 nM, RXRa partner concentration 90 nM)
Outline: as §1

[9] = tested on: PPARg:RXRa 30nM:10nM, anti-RXR (NR concentration 30 nM, RXRa partner concentration 10 nM)
Outline: as §1

[10] = tested on: PPARg:RXRa 90nM:30nM, anti-RXR (NR concentration 90 nM, RXRa partner concentration 30 nM)
Outline: as §1

[11] = tested on: PPARg:RXRa DBDmut IVT, anti-RXR (DBD mutation: RXRa K156A/R161A, NR concentration 270 nM, RXRa partner concentration 90 nM)
Outline: as §1

[12] = tested on: PPARg:RXRa IVT, anti-PPARg (NR concentration 270 nM, RXRa partner concentration 90 nM)
Outline: as §1

[13] = tested on: PPARg DBDmut:RXRa IVT, anti-PPARg (DBD mutation: PPARg1 K132A/R137A, NR concentration 270 nM, RXRa partner concentration 90 nM)
Outline: as §1

[14] = tested on: PPARg DBDmut IVT, anti-PPARg (DBD mutation: PPARg1 K132A/R137A, NR concentration 270 nM)
Outline: as §1

[15] = tested on: PPARg homodimer (NR concentration 180 nM)
Outline: as §1

[16] = tested on: PXR:RXRa (NR concentration 270 nM, RXRa partner concentration 90 nM)
Outline: as §1

[17] = tested on: PXR homodimer (NR concentration 270 nM)
Outline: as §1

[18] = tested on: RARa:RXR (NR concentration 270 nM, RXRa partner concentration 90 nM)
Outline: as §1

[19] = tested on: RARa homodimer (NR concentration 270 nM)
Outline: as §1

[20] = tested on: RARb:RXRa (NR concentration 270 nM, RXRa partner concentration 90 nM)
Outline: as §1

Sequence	PBM binding z-score [1]	PBM binding z-score [2]	PBM binding z-score [3]	PBM binding z-score [4]	PBM binding z-score [5]	PBM binding z-score [6]	PBM binding z-score [7]	PBM binding z-score [8]	PBM binding z-score [9]	PBM binding z-score [10]	PBM binding z-score [11]	PBM binding z-score [12]	PBM binding z-score [13]	PBM binding z-score [14]	PBM binding z-score [15]	PBM binding z-score [16]	PBM binding z-score [17]	PBM binding z-score [18]	PBM binding z-score [19]	PBM binding z-score [20]
ATCTCTAAGTAACCAAGTTCAGTGAATGCCGAAC	0.436	0.569	0.843	0.518	0.349	0.397	-0.15	0.228	0.371	0.352	-0.304	0.256	0.36	0.891	0.71	1.3	1.61	0.788	0.561	1.16
ATCTCTACGTAAAGTTCAGTGAAAGATCGATAGA	0.641	1.57	1.36	1.02	1.16	1.36	1.04	2.47	1.02	1.96	-0.332	0.634	1.64	1.55	1.75	1.93	1.97	1.39	1.12	3.02
GCTCGGTGGACAAGGTCAGAGCTTTGTCCGTAGA	1.11	1.03	-0.446	0.887	-1.16	2.09	0.0962	1.14	-0.712	0.499	0.124	0.413	-1.69	-0.301	0.136	1.68	-0.455	2.25	-0.966	2.68
TCTATTAGTTGTAGGGCAACCGACGAGTCCGTTT	0.532	0.422	0.481	0.268	0.355	1.1	0.164	1.78	3.28	2.49	3.04	2.66	0.777	1.16	0.517	0.457	0.613	0.212	0.401	0.601
GCAGATAGGTAATACAAGGTGAAAGTCCGATTGT	1.42	2.24	0.134	0.475	-0.791	1.04	0.544	0.592	0.199	0.421	0.315	0.869	0.607	0.154	0.298	0.645	0.172	0.91	0.423	0.412
CGGACGAGGGCATGAGTTGATAGCAAATGCCGAT	0.265	0.0809	-0.262	-0.154	-0.96	1.01	0.992	0.682	-0.202	0.196	1.74	0.979	-0.792	-1.58	-0.164	0.528	0.00329	0.284	0.0592	2.03
ATCTCTAGGTAAACAAGTTCAGTGAATGCCGAAC	0.431	1.06	1.16	0.55	0.583	1.04	0.677	0.774	0.448	0.709	2.47	2.16	1.52	1.13	1.19	1.47	2.08	0.521	1.04	1.05
ATATGTAGGTTAGCTGGGGTCATTCATACTAGGC	4.61	5.73	3.67	5.14	1.97	5.1	5.98	5.23	3.12	4.83	6.88	6.57	2.9	2.72	3.41	6.71	4.4	6.18	2.13	3.28
TCTAGCAGGCCAGAGCGTCACTCAAGAGGTACGG	-0.546	-0.726	-0.841	-1.08	-1.75	-0.0685	0.266	0.612	1.11	0.674	0.578	-0.464	-0.145	-0.832	-1.42	-0.785	-0.819	-0.492	-0.772	-0.306
GCGCGGAGGACAAGGTCAGAGCTTTGTCCGTAGA	1.64	1.37	-0.378	1.01	-1.25	2.27	0.135	1.16	-0.943	0.36	-0.241	0.514	-1.67	-1.56	0.0737	1.5	-0.325	2.13	-1.01	3.4
TCTAGCAGGCGAGAGGGTCACTCAAGAGGTACGG	0.647	0.656	-0.616	1.05	-1.27	2.03	0.765	1.64	1.43	1.6	0.656	-0.139	-0.781	-0.425	0.125	1.47	-0.472	2.24	-0.11	1.81
TCGAGTAGGATAGTCGGGGCATTCAGCCAACATA	-0.379	-0.526	-0.613	-0.239	-0.624	-0.194	-0.199	0.184	0.98	0.413	0.456	-0.749	-1.74	-1.22	-0.949	-0.303	-0.615	-0.363	-0.838	-0.448
CGTCCAAGGACATAGGAGGTCAGTGAAGACAGAT	1.5	1.47	1.23	1.26	-0.58	2.02	0.76	0.564	0.000734	0.268	0.24	1.36	-0.861	-1.72	1.48	2.07	0.81	2.11	0.692	2.76
GCAGACAGGTGAAACGCAGGTAACTCGGGGTGGC	-0.13	0.49	-0.695	0.134	-0.553	0.89	0.313	0.104	-0.699	-0.194	0.722	0.559	-0.371	-1.17	-0.333	0.0221	-0.587	0.361	-1.06	0.754
TGTTGTAGATCAATAGAGGTTAAGAAAGTGCGCT	1.03	3.59	1.16	1.94	1.01	1.63	0.0938	0.944	0.473	0.795	-0.0957	0.893	1.29	1.09	1.38	3.29	0.289	1.76	1.61	1.01
ATACCAAGGTGATCCTGAGGTCGTTGATACTAAC	2.37	2.1	0.935	1.98	0.354	2.1	0.744	0.547	0.147	0.197	0.567	1.08	0.87	0.266	0.931	3.21	1.41	2.34	0.52	1.39
CATACTAGGTCACCGGAAGGTCAAAGTCCGCATG	5.94	6.26	5.63	5.54	2.08	5.71	8.32	7.18	4.5	6.47	7.07	8.03	4.35	1.99	7.45	5.88	2.1	7.25	2.75	5.21
CGTCCAAGGTCATAGGAGGTCAGAGAAGACAGAT	8	7.71	5.01	6.38	0.877	6.27	6.35	6.19	2.71	5.09	3.19	4.81	1.6	0.958	3.89	6.83	4.38	6.6	1.92	5.51
TGTCATAGTTCAAAGGTAACGTAAGTATCCACAC	4.03	4.22	1.04	2.89	0.786	4.17	5.59	5.56	2.89	4.8	-0.243	3.05	1.21	1.83	1.56	3.52	1.08	4.52	1.31	3.46
GCTGCTAGGTCAGCTGATGGTCAGCTAAAGCTCG	1.21	0.513	-0.477	0.0658	-1.13	1.58	0.146	1.01	-0.292	0.544	3.51	2.35	-1.32	-1.88	0.56	-0.015	-1.12	0.983	-1.22	3.57
ATCTCTAGGGAAAGATAGTTCAGTGAATGCAAAT	-0.0344	0.192	0.0693	0.157	0.479	0.0958	0.337	0.214	0.232	0.358	0.0889	0.274	0.441	0.248	0.581	0.457	0.536	0.402	0.55	0.406
TCATAAAGGTAAAGGTGAAAGTCGAACGATATGA	1.63	1.78	-0.143	1.63	-0.307	3.51	4.7	5.2	5.07	5.53	2.88	3.1	1.14	0.528	1.69	1.3	-0.127	2.37	0.551	2.66
TCTCGGAGGACACGAGGGTCAGAGCTTTCCAGAG	0.856	0.365	-0.438	0.47	-1.32	1.46	0.145	1.07	1.75	1.17	1.25	0.292	-0.358	-0.909	0.294	0.835	-0.16	1.46	-0.665	2.38
TCTGCTAGGTCAACGATGGTCAGCAAATCTGCTA	3.33	2.48	-0.168	1.69	-0.321	3.27	2.79	3.15	2.13	2.56	3.85	4.18	0.827	0.166	0.381	1.47	-0.599	2.12	-0.686	4.26
TCTATTAGTTTAAGGGCAACCGACGAGTCCGTTT	1.36	1.32	0.766	1.32	0.433	1.33	0.0687	2.32	3.91	3.18	2.37	0.624	0.439	1.5	1.46	1.39	1.67	1.39	1.3	2.22
TCTCGGAGGGCACGAAAGGTCAGAGCTCGACATC	4.52	6.49	2.82	4.29	-0.405	4.24	2.69	3.93	2.36	3.06	1.78	2.45	-0.111	-0.16	3	5.57	0.576	5.45	0.74	4.79
